From PubChem BioAssay (NCI)
The panel holds about 79,000 compounds, 15% with a hit somewhere; the sample as a whole holds those more often. The source made the active and inactive calls. Rule as the data show it: active = growth inhibition above about 70%; inactive = the rest.

Columns and labels:
[1] = NCI Yeast Anticancer Drug Screen. Data for the rad52 strain (AID 147);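 also: 0% = growth of vehicle-treated control cultures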; conditions: S. cerevisiae rad52 mutant growth inhibition, active compounds read high
In short: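 Read-out: growth inhibition versus vehicle-treated controls. Cells were a DNA repair-deficient yeast strain treated with compounds.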

[2] = NCI Yeast Anticancer Drug Screen. Data for the wt1 strain (AID 149);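 also: 0% = growth of vehicle-treated wt1 cultures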; conditions: S. cerevisiae wt1 strain (SPY 50644) growth inhibition, active compounds read high
In short: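 Each compound is tested on wt1 yeast and the loss of growth versus vehicle gives the inhibition value.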

[3] = NCI Yeast Anticancer Drug Screen. Data for the mgt1 strain (AID 153); conditions: S. cerevisiae mgt1 mutant growth inhibition, active compounds read high
In short: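 mgt1 yeast grown with test compound; read-out is growth inhibition versus vehicle-treated cultures.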

[4] = NCI Yeast Anticancer Drug Screen. Data for the rad50 strain (AID 155);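 also: 0% = growth of vehicle-only cultures of the same strain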; conditions: S. cerevisiae rad50 strain growth inhibition, active compounds read high
In short: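 Vehicle-treated cultures provide the reference for the growth inhibition reported for compound-exposed, repair-deficient yeast.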

[5] = NCI Yeast Anticancer Drug Screen. Data for the mec2-1 strain (AID 157); conditions: S. cerevisiae mec2-1 strain, active compounds read high
In short: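 Yeast mec2-1 mutant treated with compound. Readout: growth inhibition vs vehicle controls.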

[6] = NCI Yeast Anticancer Drug Screen. Data for the rad14 strain (AID 159);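 also: 0% = growth of vehicle-treated control cultures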; conditions: S. cerevisiae rad14 strain growth inhibition, active compounds read high
In short: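 Inhibition of growth is reported for a repair-deficient yeast mutant following compound treatment, calculated relative to cultures that received vehicle.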

[7] = NCI Yeast Anticancer Drug Screen. Data for the sgs1 mgt1 strain (AID 161);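 also: 0% = growth of cultures given vehicle only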; conditions: S. cerevisiae sgs1 mgt1 strain, active compounds read high
In short: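 Test agents were incubated with a DNA-repair-mutant yeast strain. Growth was then read and compared against vehicle-treated controls.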

[8] = NCI Yeast Anticancer Drug Screen. Data for the CLN2oe strain (AID 163);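 also: 0% = growth of vehicle-only control cultures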; conditions: S. cerevisiae CLN2oe strain, active compounds read high
In short: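 Read-out: yeast growth inhibition, expressed relative to vehicle-only controls. The strain bears an engineered cell-cycle alteration.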

[9] = NCI Yeast Anticancer Drug Screen. Data for the cln2 rad14 strain (AID 165);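 also: 0% = growth equal to vehicle treated cultures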; conditions: S. cerevisiae cln2 rad14 strain, active compounds read high
In short: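 cln2 rad14 yeast strain; compound exposure; growth inhibition read vs vehicle controls.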

[10] = NCI Yeast Anticancer Drug Screen. Data for the bub3 strain (AID 167); conditions: S. cerevisiae bub3 mutant strain, active compounds read high
In short: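 Mutant yeast screening strain plus compound; vehicle-treated cultures serve as the 0% inhibition reference.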

[11] = NCI Yeast Anticancer Drug Screen. Data for the wt2 strain (AID 169); conditions: S. cerevisiae wt2 strain growth inhibition, active compounds read high
In short: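 Read-out: growth inhibition versus vehicle-treated control cultures after compound exposure of the yeast strain.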

[12] = NCI Yeast Anticancer Drug Screen. Data for the mlh1 strain (AID 171);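 also: 0% = growth of vehicle-treated control cultures of the same strain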; conditions: S. cerevisiae mlh1 strain growth inhibition, active compounds read high
In short: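 Read-out: growth inhibition versus vehicle controls. Strain: engineered yeast with a defined DNA repair or cell cycle defect, compound-treated.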

[13] = NCI Yeast Anticancer Drug Screen. Data for the sgs1 strain (AID 173);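 also: 0% = growth of vehicle-only control cultures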; conditions: S. cerevisiae sgs1 mutant, active compounds read high
In short: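 Read-out: yeast growth inhibition relative to vehicle controls, following compound exposure of a strain with a defined DNA repair/cell cycle alteration.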

[14] = NCI Yeast Anticancer Drug Screen. Data for the mlh1 rad18 strain (AID 175); conditions: S. cerevisiae mlh1 rad18 strain growth inhibition, active compounds read high
In short: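 Yeast w/ defined DNA-repair lesions; compound exposure; growth vs vehicle controls → % inhibition.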

[15] = NCI Yeast Anticancer Drug Screen. Data for the rad18 strain (AID 177); conditions: S. cerevisiae rad18 mutant growth inhibition, active compounds read high
In short: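 Readout: growth inhibition vs vehicle controls. Cells: genetically altered yeast strain, DNA repair defect.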

[16] = at 5.0 µM (retest, dose inferred, filed as 0.5)
[17] = at 50.0 µM (retest, dose inferred, filed as 5.0)

Measured: growth inhibition

COc1cccc(C(c2cc3c(cc2O)OCO3)N2CCOCC2)c1OC (stereo not drawn)
inactive: [1]; at 1.2 µM -2% | [1]; at 3.7 µM 2% | [1]; at 11.0 µM 4% | [1]; at 33.0 µM 23% | [1]; at 100.0 µM 28% | [2]; at 1.2 µM -2% | [2]; at 3.7 µM -2% | [2]; at 11.0 µM -2% | [2]; at 33.0 µM 0% | [2]; at 100.0 µM 3% | [3]; at 1.2 µM -3% | [3]; at 3.7 µM -5% | [3]; at 11.0 µM 0% | [3]; at 33.0 µM -3% | [3]; at 100.0 µM 4% | [4]; at 1.2 µM -1% | [4]; at 3.7 µM 2% | [4]; [16] -3% | [4]; at 11.0 µM 1% | [4]; at 33.0 µM 14% | [4]; [17] 48% | [4]; at 50.0 µM 42.1% | [4]; at 100.0 µM 46% | [5]; at 1.2 µM -1% | [5]; at 3.7 µM -1% | [5]; [16] -1% | [5]; at 11.0 µM -2% | [5]; at 33.0 µM -2% | [5]; [17] -9% | [5]; at 100.0 µM 37% | [6]; at 1.2 µM 0% | [6]; at 3.7 µM 4% | [6]; at 11.0 µM 7% | [6]; at 33.0 µM 10% | [6]; at 100.0 µM 21% | [7]; [16] 7% | [7]; at 50.0 µM 42.5% | [8]; at 1.2 µM -4% | [8]; at 3.7 µM -3% | [8]; at 11.0 µM -4% | [8]; at 33.0 µM 5% | [8]; at 100.0 µM 19% | [9]; [16] 1% | [9]; [17] 3% | [9]; at 50.0 µM -30.1% | [10]; at 1.2 µM -4% | [10]; at 3.7 µM -4% | [10]; [16] -13% | [10]; at 11.0 µM -9% | [10]; at 33.0 µM 4% | [10]; [17] 56% | [10]; at 50.0 µM 45% | [10]; at 100.0 µM 11% | [11]; at 1.2 µM -3% | [11]; at 3.7 µM -6% | [11]; at 11.0 µM 5% | [11]; at 33.0 µM 0% | [11]; at 100.0 µM -3% | [12]; at 1.2 µM -3% | [12]; at 3.7 µM -1% | [12]; at 11.0 µM 4% | [12]; at 33.0 µM 7% | [12]; at 100.0 µM 32% | [13]; at 1.2 µM -6% | [13]; at 3.7 µM -7% | [13]; at 11.0 µM 8% | [13]; at 33.0 µM 10% | [13]; at 100.0 µM 60% | [14]; [16] 19% | [14]; at 50.0 µM 9.25% | [15]; at 1.2 µM -3% | [15]; at 3.7 µM 0% | [15]; at 11.0 µM 4% | [15]; at 33.0 µM 10% | [15]; at 100.0 µM 36%
active: [5]; at 50.0 µM 83.8% | [7]; [17] 79% | [14]; [17] 71%
